# Measured values from PubChem BioAssay AID430 (Sanford-Burnham Center for Chemical Genomics, 2006).
# About 1,100 (1.7%) of roughly 63,000 compounds were called active. The list comes from a sample in which actives are over-represented; it also holds similar structures and randomly drawn compounds. Measured potencies and affinities stand elsewhere. Values without a mark were called inactive. No stated cut-off is given here; in the data, active means cytotoxicity above about 50%; inactive means the rest.
# Test: HPDE-C7 pancreatic duct cell viability loss – fluorescence, HTS (AID 430);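 further: cells exposed to compound for 48 hours before viability readout; 0% = vehicle and 100% = reference cytotoxic drug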
# Conditions: HPDE-C7 pancreatic duct cells viability, at 10 µM, active compounds read high
row,SMILES,cytotoxicity
1,NC(=O)c1ccsc1NC(=O)COC(=O)c1ccccc1NCc1ccco1,0.6%
2,CCCCCC(=O)N1CCN(c2ccc(C(C)=O)cc2F)CC1,-3.3%
3,Cn1cc(S(=O)(=O)Cc2ccc(F)cc2)c2ccccc21,8.8%
4,O=C(CSc1nc2cc(Cl)ccc2s1)N1CCN(C(=O)c2ccco2)CC1,-2.2%
5,COC(=O)c1ccc(OCC(O)Cn2nnc3ccccc32)cc1 (stereo unspecified),3.4%
6,COc1cc(C(=O)N2CCN(c3ccc(C)cc3C)CC2)cc(OC)c1OC,53.4% (active)
7,O=S(=O)(c1ccccc1)N1CCN(C2CCN(Cc3ccccc3)CC2)CC1,22.9%
8,O=C(CN(CCc1ccccc1)C(=O)CNS(=O)(=O)c1ccccc1)NCC1CCCO1 (stereo unspecified),-10.5%
9,Cc1ccc(SC(C)C(=O)N2CCCC2)cc1 (stereo unspecified),5.9%
10,COc1ccc(C2c3c(-c4cc(Cl)c(C)cc4O)n[nH]c3C(=O)N2Cc2cccnc2)cc1OC (stereo unspecified),26.6%
11,CCOC(=O)CNC(=O)CSc1nc2cccnc2n1C,-7.9%
12,c1ccc(-c2nc(N3CCCCCC3)nc(-n3ccnc3)n2)cc1,-19.9%
13,Cc1cccc(CN2CCN(C(c3ccccc3)c3ccc(Cl)cc3)CC2)c1 (stereo unspecified),95.1% (active)
14,COC(=O)c1cc(=O)n(Cc2ccco2)c(=Nc2ccc(F)c(Cl)c2)s1,82.7% (active)
15,CCOC(=O)N1CCN(c2ncnc3c2[nH]c2ccc(OC)cc23)CC1,-5%
16,CC(C)Sc1nc(SCC(=O)NCc2ccco2)c2c3c(sc2n1)COC(C)(C)C3,24.2%
17,CSCc1nnc(NC(=O)c2ccc(S(=O)(=O)N(CC(C)C)CC(C)C)cc2)o1,62.4% (active)
18,C1CCc2c(nc3nnnn3c2N2CCOCC2)C1,-9.2%
19,Cc1ccc(-c2nn3c(C)nnc3s2)cc1NC(=O)c1ccc(OC(C)C)cc1,-1%
20,CCCN(CCC)c1nc2ccccc2nc1C(C#N)C(=O)OCCOC (stereo unspecified),-8.9%
21,CCc1nnc(NC(=O)c2ccc(S(=O)(=O)N(CCOC)CCOC)cc2)o1,-20.2%
22,CCCn1cc(S(=O)(=O)CC(=O)Nc2ccc(OCC)cc2)c2ccccc21,-9.9%
23,Cn1c(=O)[nH]c(=O)c2c1nc(N1CCN(c3cccc(Cl)c3)CC1)n2CCCc1ccccc1,5.2%
24,O=C(Nc1ccc2nc(-c3ccc(Br)o3)[nH]c2c1)c1ccco1,44.7%
25,CC(=O)[C@@H]1[C@@H]2C(=O)N(Cc3ccccc3)C(=O)[C@@H]2C2c3ccccc3C=CN21 (stereo partly specified),3.9%
26,CC(=O)Nc1ccc(S(=O)(=O)N2CCSC2c2ccc(C)cc2)cc1 (stereo unspecified),0.6%

row,SMILES,cytotoxicity
1,COc1ccc(CNC(=O)C2CCNCC2)cc1,-3.8%
2,COc1ccccc1C1CC(=O)Nc2cc3c(cc21)OCCO3 (stereo unspecified),54.4% (active)
3,COc1ccc(-c2cc(-c3cccs3)c(C#N)c(SCC(=O)NCc3ccco3)n2)cc1,52% (active)
4,CCc1ccc(-c2nc(CN3CCC(C(=O)NCCN(CC)c4ccccc4)CC3)c(C)o2)cc1,47.3%
5,COCCN1C(=O)C(=O)/C(=C(/O)c2ccc(OC(C)C)cc2)C1c1cccnc1 (stereo unspecified),-2.7%
6,O=C(OC1CCCCC1)c1ccc(NC(=O)c2ccco2)cc1,58.1% (active)
7,CCOC1(NC(=O)c2ccccc2)C(C)=CC(=O)C=C1C,-9.8%
8,Cc1cc(C)nc(SCc2nnc(SCc3ccccc3Cl)o2)n1,-4.7%
9,O=c1ccnc(S/C=C/c2ccccc2)[nH]1,-11.2%
10,COc1cc(C2CC(=O)c3cnc(N4CCN(Cc5ccccc5)CC4)nc3C2)cc(OC)c1OC (stereo unspecified),46%
11,COc1ccc(-c2nc3cc(NC(=O)c4ccc5c(c4)OCO5)ccc3o2)cc1,1.2%
12,COC(=O)CNC(=O)C(Cc1c[nH]c2ccccc12)NC(=O)OC(C)(C)C (stereo unspecified),-5%
13,O=C(O)C1C(c2ccccc2)C(C(=O)OCCCO)C1c1ccccc1 (stereo unspecified),4.7%
14,CCCn1c(SCC(=O)Nc2cccc(C)n2)nnc1-c1ccco1,-2%
15,CC1(C)Oc2ccc3ccc(=O)oc3c2-c2cnoc21,-3.6%
16,N#Cc1cn(Cc2ccccc2)c2ccccc12,6.7%
17,CCN1CCN(c2ncnc3c2cnn3-c2ccc(C)cc2C)CC1,-8.1%
18,CC(C)c1ccc2c(c1)C(=O)NC(C)(C)C2,1.8%
19,CCOc1ccc2c(c1)N(C(=O)CN1C(=O)CCC1=O)C(C)(C)C=C2C,-6.5%
20,Cc1[nH]c2ccc(-c3nnc(SCC(=O)c4ccc(F)cc4)o3)cc2c1C,1.7%
21,Cc1nc(NC(=O)c2ccco2)sc1C(=O)Nc1ccc(Br)cc1,65.7% (active)
22,COC(=O)c1ccc(C)c(NS(=O)(=O)c2ccc(NC(C)=O)cc2)c1,20.6%
23,COc1ccccc1C(=O)N1CCN(c2cccc(C(F)(F)F)c2)CC1,60.8% (active)
24,CCOCCCNC(=O)Cn1ncc2c(=O)oc3ccccc3c21,-3.8%
25,Cc1cc(=O)[nH]c(SCc2nc3ccccc3s2)n1,57% (active)
